Compound activity as filed in PubChem.
IMPase Li inh: IMPase inhibition in cells with lithium potentiation | CHO-M1 cells, IP1 TR-FRET (IP-One), carbachol + lithium | Potency, µM (doses to about 59.4 µM), inactives show top-dose activity, negative = IMPase inhibition, hits mostly inhibitors | 0.35% of 210,000 active;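 also: IP1 builds up when IMPase is blocked and the TR-FRET signal falls; potency is read from the fitted curve at half-maximal effect; plate controls were basal vehicle for no effect and high inhibitor control for full effect; nearly all actives have a fitted effect of over 50% in size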
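CHO cells stably expressing M1 receptor (2000/well, cultured 16–30 h) treated 30 min at 37C with compound plus low lithium. Cytosolic IP1 by TR-FRET (665/620 ratio and 620 channel) after 10 min lysis; AC50 by Hill fit.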
IMPase inh: cell-permeable inhibitors of inositol monophosphatase (IMPase) | P97697 | CHO-M1 cells, IP1 accumulation, HTRF TR-FRET ratio | inhibition (IP1 accumulation), % at 46.1 µM | 120,000 tested, under 10 active | AID 901; active = well fitted curve in the direction sought with a large enough effect in the signal ratio, not every such curve was filed as active; inconclusive = small, poorly fitted or top-dose-only effect, or a change in a side signal; inactive = no such curve, though single readings can be large or run the other way; the % refers to the signal ratio;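 also: cells stimulated with carbachol in lithium chloride buffer; plate controls were DMSO basal wells for no effect and reference inhibitor wells for full effect; higher means more IMPase inhibition seen as more IP1 and lower FRET ratio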
Target sequence (P97697 whole entry, looked up): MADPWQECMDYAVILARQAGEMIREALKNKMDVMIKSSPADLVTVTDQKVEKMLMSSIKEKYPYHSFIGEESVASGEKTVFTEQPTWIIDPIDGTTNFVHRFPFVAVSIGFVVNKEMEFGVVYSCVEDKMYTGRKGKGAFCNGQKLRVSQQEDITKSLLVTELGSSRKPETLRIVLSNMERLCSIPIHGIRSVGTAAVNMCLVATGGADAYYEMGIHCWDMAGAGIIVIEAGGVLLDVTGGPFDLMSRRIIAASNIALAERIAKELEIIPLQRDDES
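The IP-One HTRF competitive assay in carbachol-stimulated CHO-M1 cells quantifies cellular IP1. Compounds spanned up to 46 uM final, and activity is expressed as AC50 from concentration-response fits of the ratio and donor data.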
PNC inhibitor: inhibitors of perinucleolar compartment assembly; PC3M PTB-GFP, PNC prevalence imaging, 16 h; stronger effect = lower value; activity change (PNC), negative = inhibition, % at 10 µM; 3.1% of 140,000 active;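 active = readout at or below -70, meaning at least 70% loss of cells showing the perinucleolar compartment, a nuclear body marking cancer cells; inconclusive = readout between -30 and a set limit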;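 also: plate controls were DMSO wells for no effect and camptothecin positive control wells for full effect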
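Read-out is percentage of cells bearing a perinucleolar compartment, from automated 20x imaging of fixed, Hoechst-stained PC3M PTB-GFP cells. Cells were seeded 4 h, then exposed 16 h to compound (23 nl of library stock) in duplicate plates.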
ALOX12 inhib: 12-hLO (ALOX12) enzyme inhibition; purified 12-hLO, xylenol orange hydroperoxide absorbance; P18054; 0.12% of 150,000 active; AID 1452; Potency, µM (doses to about 57.1 µM), for inactives: at the highest dose activity change, negative = inhibition, most hits filed as inhibitors; also: potency is read from the fitted curve at half-maximal effect; nearly all actives have a fitted effect of over 55% in size
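Xylenol orange chromogenic assay: hydroperoxide from 12hLO oxidises Fe(II), giving red-shifted Fe(III)-XO absorbance. Conditions: 150 nM enzyme, 40 uM arachidonic acid, 25 mM Hepes pH 7.0, 0.01% Triton X-100, 30 min, room temperature.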
ALOX15B inhib: blocks human 15-lipoxygenase 2 activity | AID 881 | 0.56% of 110,000 active | Potency, µM (doses to about 57.1 µM), inactives show top-dose activity change, negative = inhibition, usual class: inhibitors | O15296 | purified 15hLO-2, xylenol orange hydroperoxide absorbance; also: potency is read from the fitted curve at half-maximal effect; nearly all actives have a fitted effect of over 60% in size
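Purified human 15hLO-2 (50 nM final) preincubated with compounds 15 min at room temperature in 25 mM Hepes pH 7.5, 0.01% Triton X-100, then 45 uM arachidonic acid added for 90 min; hydroperoxide detected via ferrous/xylenol orange, 573/405 nm absorbance ratio.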
HPGD block: inhibitors of human 15-hydroxyprostaglandin dehydrogenase (HPGD) | purified HPGD, NADH fluorescence kinetic, PGE2 substrate | Potency, µM, for the others: at the top dose activity change, negative = inhibition, most hits filed as inhibitors | 4.3% of 150,000 active | AID 894; active = well fitted inhibition curve with a large enough effect, not every such curve was filed as active; inconclusive = small, poorly fitted or top-dose-only effect, or another doubt; inactive = no such curve, though single readings can be large or run the other way; also: potency is read from the fitted curve at half-maximal effect
Target sequence (P15428 whole entry, looked up): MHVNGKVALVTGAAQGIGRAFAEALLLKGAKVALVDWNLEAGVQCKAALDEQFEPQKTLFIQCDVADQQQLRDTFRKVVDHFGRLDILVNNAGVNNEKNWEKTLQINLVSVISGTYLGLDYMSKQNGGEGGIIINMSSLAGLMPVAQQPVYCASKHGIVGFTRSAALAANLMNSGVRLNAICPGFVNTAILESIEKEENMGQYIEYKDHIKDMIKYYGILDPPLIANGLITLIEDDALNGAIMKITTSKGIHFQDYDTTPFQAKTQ
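20 nM HPGD preincubated 15 min at room temperature with compound in 50 mM Tris-HCl pH 8, 0.01% Tween 20. Started with 1 mM NAD+ and 30 uM prostaglandin E2; NADH fluorescence (360/450 nm) read 5 times over 30-s intervals, last minus first.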
Starred values were filed as active, the others as inactive; ? = inconclusive; . = no result given; [ ] = another dose, or the depositor's remark. A selection: hits, their analogues and other compounds. The true share with any hit is near 5.3%. Unless noted, calls follow the shape of the dose curve; as a rule, active = well fitted curve in the direction sought with a large enough effect; inconclusive = small, poorly fitted or top-dose-only effect, or another doubt; inactive = no such curve, though single readings can be large; an effect the other way counts as inactive or inconclusive. Unless noted, % is scaled to controls: 0 for no effect and ±100 for the full control effect.

SMILES	IMPase Li inh	IMPase inh	PNC inhibitor	ALOX12 inhib	ALOX15B inhib	HPGD block
O=C(c1ccc([N+](=O)[O-])c(CS(=O)(=O)c2ccc(Cl)cc2)c1)N1CCCC1	3%	.	.	.	.	.
CCOc1ccccc1C1CC(=O)Nc2cc3c(cc21)OCCO3 (configuration not stated)	16%[38.3 µM]	6	-86*	-4%	0%	-22%
O=C(CSc1ncn[nH]1)Nc1cc(S(=O)(=O)N2CCCC2)ccc1Cl	7%	.	.	.	.	.
Cc1cccc(N(CC(=O)N/N=C/c2ccc(OCC(=O)NCc3ccco3)cc2)S(C)(=O)=O)c1C	17%[38.3 µM]	6	?	3%	13%	25µM*
O=C(c1cccs1)N1N=C(c2ccc(O)cc2)CC1c1ccccc1 (configuration not stated)	14%	.	53	-2%	.	-11%
Oc1cccc(NC(=S)Nc2cccnc2)c1	-10%	.	-88*	1%	.	-10%
COc1ccc(/C=C2\CCn3c2nc2cc(C(=O)O)ccc2c3=O)cc1O	22%	?	-96*	-10%	.	14µM*
CCSc1nc2ccc(N3C(=O)C4C5C=CC(C5)C4C3=O)cc2s1 (configuration not stated)	1%	-9	5	0%	.	-18%
CC(C)(C)C(=O)NC(=S)Nc1ccc(F)cc1	-6%	.	21	?	.	-13%
Cc1nc(SCC(=O)Nc2ccccc2C(F)(F)F)c(C#N)c(C)c1CC(=O)c1ccc(Br)cc1	10µM*	6	?	0%	-5%	-18%
Nc1ccc(-c2nc3ccccc3[nH]2)cc1	2%[38.3 µM]	3	4	0%	4%	?
Cc1cc2nnn(-c3nnc(-c4ccccc4)c4ccccc34)c2cc1C	10%[38.3 µM]	-3	-109*	4%	9%	-1%
COc1ccc(C2/C(=C(/O)c3ccc4c(c3)CC(C)O4)C(=O)C(=O)N2CCN2CCOCC2)cc1 (configuration not stated)	-13%[38.3 µM]	-9	22	2%	-5%	-11%
O=C(O)C1Cc2ccccc2CN1C(=O)c1ccccc1 (configuration not stated)	9%[38.3 µM]	-4[1.84 µM]	-97*	-1%	-3%[11.4 µM]	-5%
Cc1ccc([N+](=O)[O-])c(N)c1	6%	.	.	3%	-9%	-4%
C[C@H](NCCc1ccc(O)cc1)[C@@H](O)c1ccc(O)cc1	6%	1[20.6 µM]	.	2%[25.6 µM]	3%[25.6 µM]	-7%
CN(c1ccc(C(=O)NCC2CCCO2)cc1)S(=O)(=O)c1ccccc1 (configuration not stated)	5%[38.3 µM]	-1	41	-3%	.	14µM*
CC(=O)Oc1ccc(N2C(=O)C3C4C=CC(CO)(O4)C3C2=O)cc1 (configuration not stated)	-4%[38.3 µM]	4	-18	-8%	-3%	22µM*
Cc1cccc(NC(=O)/C(C#N)=C\c2cccnc2)c1	-2%	-12	2	0%	-22%	-13%
COc1ccc(C(=O)N2CCCC(c3nc(-c4cc(OC)c(OC)c(OC)c4)no3)C2)cc1 (configuration not stated)	10%[38.3 µM]	0[1.84 µM]	?	-3%	-4%[11.4 µM]	25µM*
Cc1ccc(N2C(=O)CN(Cc3sccc3C)C2=S)cc1C	7%	9	-26	-5%	.	3.2µM*
COc1ccccc1/C=C/C=N/n1c(-c2ccncc2)n[nH]c1=S	14%	.	?	-6%	.	14µM*
CCOC(=O)N1CCC(N(C(=O)Nc2ccc(Cl)c(Cl)c2)C(C)CC)CC1 (configuration not stated)	30%[38.3 µM]	8	-11	-1%	2%	20µM*
CC(C)N(C)CCOC(=O)/C=C/c1ccccc1	-2%	.	21	-1%	.	2%
OC1CCN(c2c3c(nc4cc(-c5ccc(Cl)cc5)nn24)CCC3)CC1	7%	-12	-25	-10%	.	-9%
SMILES	IMPase Li inh	IMPase inh	PNC inhibitor	ALOX12 inhib	ALOX15B inhib	HPGD block
CCOc1ccccc1NC(=S)NC(=O)CCCOc1ccc(Cl)cc1Cl	7%[38.3 µM]	8	4	?	16µM*	-23%
COC1=CC(=O)C(O)=C/C1=C\C=C\c1ccccc1	33%	.	.	?	?	11µM*
O=C(CCc1nc2ccccc2[nH]1)N1CCc2ccccc2C1	5%	.	-91*	5%	.	-18%
O=C(CSc1ccc2ccccc2n1)N1CCC(c2noc3ccc(F)cc23)CC1	15%	23	4	3%	.	-14%
O=c1c2nnn(Cc3ccccc3)c2ncn1C/C=C/c1ccccc1	10%[38.3 µM]	1	36	-6%	-10%	14µM*
O=C(c1ccccc1)N1CCN(C(=S)NCc2ccc3c(c2)OCO3)CC1	-5%	.	71	-3%	.	32µM*
Cc1ccc(-c2nc3cccnc3o2)cc1NC(=O)COc1ccc(C(C)(C)C)cc1	36%[38.3 µM]	14	-7	-9%	8%	?
C=CCSC1=N/C(=C\c2ccc3c(c2)OCO3)C(=O)S1	10%[38.3 µM]	-4	-23	-15%	-11%	-14%
O=C1CCC(=O)N1c1ccccc1-c1ccccc1	-20%[38.3 µM]	0	?	-2%	8%	-4%
COc1cc(NC(=O)c2cc(-c3ccco3)on2)c(OC)cc1Cl	11µM*	6	-26	-2%	0%	?
CSc1n[nH]c(NCc2ccc(C)cc2)n1	-8%	20	-7	1%	.	-18%
CS(=O)(=O)c1ccc2nc(NC3(C(F)(F)F)N=C4SCCN4C3=O)sc2c1 (configuration not stated)	-5%[38.3 µM]	-8	-106*	10%	-2%	0%
O=C1N=C(N2CCOCC2)SC1=C1CCCCC1	23%[38.3 µM]	-4	-16	4%	-3%	-29%
CS(=O)(=O)CCC(C(=O)OCc1ccc(Cl)cc1)N1C(=O)c2ccccc2C1=O (configuration not stated)	-1%	.	22	0%	.	1%
CCOC(=O)NC(=O)C(=CNc1ccc(C)cc1)C(=O)NC(=O)OCC	1%	.	?	1%	.	0%
O=C(O)CC(NC(=O)C12CC3CC(CC(C3)C1)C2)c1ccc(OC2CCCC2)cc1 (configuration not stated)	-1%	.	.	.	.	.
C=CCOc1ccc(C2C(C(=O)c3ccco3)=C(O)C(=O)N2CCCN(CC)CC)cc1 (configuration not stated)	.	6	30	-26%	3%	.
C=CCn1c(SCC(=O)c2ccc(Cl)cc2)nnc1-c1ccc2c(c1)OCO2	14%	.	37	-2%	.	8.9µM*
COc1ccc(Oc2nc3ccccc3nc2C(F)(F)F)cc1	8%[38.3 µM]	10	32	3%	5%	-6%
CCn1c(COc2ccccc2)nnc1SCC(=O)C(C)(C)C	-1%[38.3 µM]	1	-97*	-2%	-4%	-7%
N#Cc1c(SCC(=O)N2CCCCC2)nsc1SCC(=O)N1CCCCC1	5%[38.3 µM]	6	18	2%	-5%	13µM*
Cn1ncc2c(NCCc3ccccc3)nc(Cl)nc21	-5%	.	.	-6%[11.4 µM]	0%[11.4 µM]	-11%
CNC1=C(Br)C(=O)c2ccncc2C1=O	31%	.	.	-9%	-30%	-15%
CCS(=O)(=O)c1ccc2oc(SCC(=O)NC3CCCC(C)C3C)nc2c1 (configuration not stated)	49%[38.3 µM]	3	?	-6%	-3%	32µM*
